# From PubChem BioAssay
# Rows were chosen to be rich in hits. Some 1.7% of all compounds tested hit in one or more screens of this group.
# ARNT-TACC3 inh: disruptors of human ARNT/TACC3 interaction. Q9Y6A5. AlphaScreen His-ARNT PAS-B/GST-TACC3 binding, luminescence; TACC3 fragment carries E629A point mutation. inhibition, % at 9.99 µM. 0.66% of 390,000 active. AID 623870;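 active = mean inhibition of replicates at least 50% and at least half of replicates each reaching 50%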;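 also: 0% = complete ARNT plus TACC3 wells and 100% = ARNT alone without TACC3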
# Vif imaging: blocks HIV Vif function; HEK293T cells, Vif self-association by quenched fluorescence, imaging, 24 h; inhibition, % at 7.49 µM; 0.35% of 340,000 active; AID 602346; in the data active = inhibition above about 50%, passing the limit was not always enough
# N-glyco inh: N-linked glycosylation inhibition | D54 ERlucT glycosylation luciferase reporter, 24 h; percent of 100 nM tunicamycin response | reporter increase, % at 12.5 µM | 0.23% of 360,000 active;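 active = mean luciferase reporter signal, scaled so untreated is 0 and the glycosylation-blocking control 100, at or above a set limit in every replicate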;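 also: luciferase carries N-glycosylation sites so blocking glycosylation raises the light; 0% = median of neutral control wells and 100% = median of 100 nM tunicamycin wells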
# Cardio protect: modulators protecting cardiomyocytes from myocardial damage; H9c2 cardiomyocytes, H2O2 injury protection, ATPLite, 2 h; protection from H2O2 cell death, % at 20 µM; 0.63% of 360,000 active; AID 588492;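 active = compounds giving at least 50% protection of heart cells from peroxide-induced death in the single-dose screen, raw or plate-pattern-corrected value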;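 also: 0% = DMSO wells with peroxide and 100% = DMSO wells without peroxide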
# aDG glyco act: increases alpha dystroglycan glycosylation | Pro5-aDG cells, alpha-DG glycosylation AlphaScreen (IIH6); 0% Pro5, 100% B10-LARGE cell signal | activation, % at 10 µM | 0.22% of 360,000 active | AID 624168;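 active = activation of at least 8% versus controls, or a plate z-score of at least 8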;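 also: Pro5 are CHO cells carrying HIG-tagged alpha-DG that lacks glycosylation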
# * marks the source's active call; other numbers are inactive results; i = inactive; ? = inconclusive; . = no result shown; + = active, no number.
SMILES,ARNT-TACC3 inh,Vif imaging,N-glyco inh,Cardio protect,aDG glyco act
C=C[C@@]1(C)CC(=O)[C@]2(O)[C@@]3(C)[C@@H](O)CCC(C)(C)[C@@H]3[C@H](OC(C)=O)[C@H](O)[C@@]2(C)O1,-10,82*,1,9,0
Cc1cc(C(=O)N/N=C/c2cc([N+](=O)[O-])ccc2O)c2ccccc2n1,76*,11,1,56*,0
CCOC(=O)C1CCCN(CC(=O)Nc2c(C(=O)OC)[nH]c3ccc(Cl)cc23)C1 (stereo not given),8,61*,-2,-14,0
CN1CCc2c(sc(NC(=O)c3ccc(S(=O)(=O)N4CCOCC4)cc3)c2C(N)=O)C1,-6,i,1,6,1
Cc1ccc(S(=O)(=O)c2c(C)cc(C)nc2Oc2cccc(C(F)(F)F)c2)cc1,+,-23,-4,-14,0
COC(=O)C1=C(C)N(Cc2ccco2)C(=O)/C1=C\c1ccc(N(C)C)cc1,2,71*,-2,-4,1
O=C1C(N2CCOCC2)=C(n2nnc3ccccc32)C(=O)c2ccccc21,45*,.,-18,-21,2
N#Cc1ccc(-c2cccnc2)nc1SCC(=O)c1ccccc1,-6,173*,-8,6,0
COc1ccc(CCn2c(=N)c(C(=O)NCCN3CCOCC3)cc3c(=O)n4cccc(C)c4nc32)cc1OC,28,9,?,61*,0
O=[N+]([O-])c1cc2oc3c(c2c(C=NCc2ccccc2)c1O)CCCC3,4,.,2,61*,0
COc1ccc(Cl)c2c1[nH]c1nc(SCc3cccnc3)nnc12,4,-2,-3,-2,0
C[C@H](NC(=O)OC(C)(C)C)C(=O)N/N=C/c1cccc2nccnc12,27*,-2,-2,12,0
O=C(CSc1nc2ccccc2o1)N/N=C/c1ccc(O)c(O)c1,21,24,-10,67*,0
Cc1csc(N/N=C/c2ccccn2)n1,59*,16,-20,-14,3
Cc1ccc(NC(=O)c2nc[nH]c2C(=O)NCCCNC(=O)c2[nH]cnc2C(=O)Nc2ccc(C)cc2)cc1,.,15,2,66*,-1
O=C(COC(=O)Cc1n[nH]c(=O)c2ccccc12)Nc1c(Br)cc([N+](=O)[O-])cc1Br,5,23,0,97*,0
CC(C)NC(=O)COC(=O)Cn1[nH]c(=O)c2ccccc2c1=O,-12,-14,-1,80*,0
COc1cccc(C(c2nnnn2Cc2ccccc2)N2CCN(C3CCCC3)CC2)c1OC (stereo not given),0,-11,-6,95*,-1
CCOC(=O)c1cnc(Nc2nc3ccccc3o2)nc1C,4,0,-22,-22,0
COc1cccc(CNC(=O)[C@@H]2[C@@H](CO)[C@@H]3Cn4c(cccc4=O)[C@H]2N3C(=O)C2CCC2)c1,-7,.,.,.,.
CN1C[C@@H](O)COC[C@H]2O[C@H](CC(=O)NC3CCCC3)CC[C@@H]21,-3,.,.,.,.
COc1cc2c(=O)[nH]c3cc([N+](=O)[O-])ccc3c2cc1[N+](=O)[O-],.,2,4,3,0
COc1ccccc1C(=O)NC(=O)COC(=O)Cn1[nH]c(=O)c2ccccc2c1=O,-8,2,1,84*,0
C[C@H]1CN([C@@H](C)CO)S(=O)(=O)c2ccc(C#CC3CC3)cc2O[C@@H]1CN(C)C(=O)C1CCC1,10,.,.,.,.
CCCc1nc2ccccc2c(C(=O)OC(C)C(=O)NCc2ccc3c(c2)OCO3)c1CC (stereo not given),-4,-16,-2,2,0
SMILES,ARNT-TACC3 inh,Vif imaging,N-glyco inh,Cardio protect,aDG glyco act
COc1cc(C(=O)N/N=C/c2ccc(OC(=O)c3cccc(C)c3)c(OC)c2)ccc1O,10,3,5,58*,0
CC(=NCc1ccco1)c1c(C)[nH]n(-c2nc3ccccc3s2)c1=O,2,-4,-11,-11,0
Cc1ccccc1S(=O)(=O)N1CCCCN2[C@H](CO)[C@@H](c3ccc(-c4ccccc4)cc3)[C@@H]2C1,0,.,.,.,.
CCCNC(=O)N1C[C@@H]2[C@H](c3ccccc31)[C@H](CO)N2Cc1ccc2c(c1)OCO2,7,.,.,.,.
COc1ccc(C(=O)CSc2nnc(-c3cc4ccccc4cc3O)n2Cc2ccco2)cc1,1,-11,33*,0,0
O=C(C[C@@H]1CC[C@@H](NC(=O)Nc2ccccc2)[C@@H](CO)O1)NCc1ccccn1,-34,.,.,.,.
COc1ccccc1C(=O)NNC(=S)NC(=O)c1cc(OC)c(OC)c(OC)c1,-1,-4,-4,18,1
C[C@@H](NC(=O)C[C@@H]1C=C[C@H](NC(=O)Cc2ccccn2)[C@H](CO)O1)c1ccccc1,-1,.,.,.,.
CSc1ccccc1NC(=O)CN1CCN(c2ccccn2)CC1,-3,-4,-4,2,0
Cc1ccc(OCc2nc(-c3ccccn3)n[nH]2)cc1,.,.,1,18,0
COc1ccc(-c2csc(C(C#N)=C(O)CSc3nccn3C)n2)cc1OC,.,3,0,57*,0
COc1ccc2[nH]c(=O)c(CN(CCO)S(=O)(=O)c3c(C)ccc4nsnc34)cc2c1,-2,1,-1,19,2
Cc1c(C(=O)O)cccc1[N+](=O)[O-],.,-2,2,-2,0
CO[C@@H]1CN(C)C(=O)c2cc(NC(=O)c3ccc4c(c3)OCO4)ccc2OC[C@H](C)N(CCC(F)(F)F)C[C@@H]1C,5,.,.,.,.
C[C@@H]1CN([C@@H](C)CO)S(=O)(=O)c2ccc(Br)cc2O[C@H]1CN(C)C(=O)CN(C)C,15,-3,0,8,0
C[C@@H]1CN([C@H](C)CO)C(=O)c2cc(NS(=O)(=O)c3ccccc3)ccc2O[C@@H]1CN(C)S(C)(=O)=O,2,.,.,.,.
COc1ccc(-c2cc(C(=O)N(C)Cc3ccccc3F)c3ccccc3n2)cc1OC,-2,-4,-5,66*,-1
CNC(=O)CSc1nc2nn(-c3ccccc3)c(=O)c-2c2n1CCCCC2,0,-2,20,1,0
CCc1ccc(C2C(C#N)=C(N)SC(N)=C2C#N)s1,8,77*,0,-5,0
Cc1ccccc1Nc1nc(N)nc(CCl)n1,10,104*,4,4,0
Cc1cnc(NC(=O)CSc2nc3ccccc3c(=O)[nH]2)s1,17,22,-4,59*,0
COc1ccc(C2CC(c3cccs3)n3nc(N)nc3N2)cc1 (stereo not given),.,-3,4,62*,0
